Source: PubChem (Columbia University Molecular Screening Center)
VCAM1 TNFa inh – reduces TNF alpha induced VCAM1 expression in HUVEC; HUVEC TNFa-induced VCAM-1 immunofluorescence, high-content imaging; inhibition, % at 2 µM; AID 802; 95,000 compounds, 0.48% hits;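 active = inhibition above the batch mean plus 3 SD, with images confirmed as a hit by eye, cut at about 37% in these data; inconclusive = inhibition above that limit but hit not confirmed in images; inactive = inhibition not above that limit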;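 also: 0% = TNF-stimulated DMSO wells and 100% = unstimulated control wells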
HUVEC tox TNFa – HUVEC cytotoxicity counter-screen, TNF alpha stimulated; HUVEC TNFalpha-stimulated, Hoechst cell count, imaging; cell count reduction, % at 2 µM; 93,000 compounds, 0.17% hits; AID 848;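 active = cell count reduction exceeding the screen mean by over 5 SD, scaled to untreated wells per plate, cut at about 78% in these data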;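 also: cells counted after 24 h of TNF alpha exposure following the 1 h pretreatment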
E-sel TNF inh – blocks E-selectin expression induced by TNF alpha. HUVEC TNFa-induced E-selectin immunofluorescence, high content. inhibition, % at 2 µM. 120,000 compounds, 0.71% hits;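 active = inhibition above the batch mean plus 3 SD, and confirmed as a hit on visual image review, cut at about 43% in these data; inconclusive = passes the inhibition cutoff but fails visual image review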;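 also: 0% = TNF-stimulated DMSO wells and 100% = unstimulated control wells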
cytoskel mod – modifiers of cytoskeleton assembly; 91,000 compounds, 0.18% hits; HUVEC TNFa F-actin phalloidin imaging, high content; inhibition, % at 2 µM;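 active = inhibition above the batch mean plus 3 SD and confirmed as a hit by visual image inspection, cut at about 30% in these data, passing the limit was not always enough; inconclusive = above the inhibition threshold but rejected on visual inspection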
Active calls of the source: *; ? = inconclusive; nt = no result shown. The list is not random: actives were taken first. Their share in the collection is about 1%.

SMILES	VCAM1 TNFa inh	HUVEC tox TNFa	E-sel TNF inh	cytoskel mod
CCCCn1c2nc3ccccc3nc2c2c(=O)n(CCC(C)C)cnc21	11	-31	19	-6
O=C(CCCCCN1C(=O)c2ccccc2C1=O)Nc1ccccc1	9	-24	-1	-2
O=C1CCCc2c1cc(C(=O)NC1CCSC1=O)c(=O)n2-c1ccccc1 (stereo unspecified)	nt	94*	-22	-66
CCCCNC(=O)C1CCCN(S(=O)(=O)c2ccc(-n3cnnn3)cc2)C1 (stereo unspecified)	-6	-11	4	-22
CCOC(=O)Cn1nnnc1CN(CCc1ccccc1)Cc1cc2cc(CC)ccc2[nH]c1=O	?	83*	19	nt
O=C(Nc1ccccc1)C1=C(c2ccccc2)S(=O)(=O)CCS1(=O)=O	nt	nt	100*	nt
C/C(Cl)=C/Cn1c(NCCCn2ccnc2)nc2c1c(=O)[nH]c(=O)n2C	5	-2	-13	-20
CC(C)(C)c1cc(OC(=O)c2ccncc2)ccc1O	-2	-3	93*	2
CCCc1c(O)c2ccccc2[nH]c1=O	-2	-10	52*	1
COc1cc2[nH]cc(C(=O)NCCc3ccccc3)c(=O)c2cc1OC	92*	-3	18	-5
CCCCNC(=O)c1ccccc1NC(=O)CCC	nt	nt	-10	nt
CCc1nnc(NC(=O)CSc2nnc(COc3ccccc3)n2Cc2ccccc2)s1	-5	45	10	-22
COc1ccc(OC)c(N(CC(=O)Nc2ccccc2)S(C)(=O)=O)c1	-22	16	nt	42*
COCCCNC(=S)NC1CC2CCCC(C1)N2Cc1ccco1 (stereo unspecified)	1	-7	-12	68*
COc1ccc(-c2cc(C(=O)Nc3cc(C)n(Cc4ccc(Cl)cc4)n3)no2)cc1OC	52*	59	nt	24
O=C(O)CCC(=O)NC1CCCCCCC1	nt	nt	-68	100*
c1ccc(-n2c(-c3ccncc3)nnc2-c2ccco2)cc1	-3	-38	-10	1
N#CC(C#N)=C1C=CC=CN1/C(=C\c1ccco1)C(=O)c1ccc(-c2ccccc2)cc1	nt	nt	93*	nt
COC(=O)c1cc(Br)c(=O)n(Cc2ccncc2)c1	8	6	64*	14
COC(=O)C(C(=O)NCC1CCCO1)C1CCCC1 (stereo unspecified)	-1	-28	1	9
CCOC(=O)C1C(=O)CC(C)(O)C(C(=O)OCC)C1c1ccccc1 (stereo unspecified)	-20	-6	59*	19
O=C(O)C1CCCN1S(=O)(=O)c1ccc(Br)s1 (stereo unspecified) (tested in a mixture with another compound)	-10	-12	90*	7
O=C(c1ccc(Cl)cc1)N1CCCOC1	100*	75	-15	nt
COc1ccc(NC(=O)c2cc(-c3ccc(OC)c(OC)c3)on2)cc1OC	3	-12	80*	20
COCCNC(=O)c1cn(C)c2ccccc2c1=O	nt	nt	-1	nt
SMILES	VCAM1 TNFa inh	HUVEC tox TNFa	E-sel TNF inh	cytoskel mod
O=C(CCn1c(=O)oc2ccccc21)N1CCN(C(c2ccccc2)c2ccccc2)CC1	-8	-7	nt	10
CCC(C)Oc1cccc(OCCCCN2C(=O)NC(C)(C)C2=O)c1 (stereo unspecified)	nt	nt	0	100*
CNC(=O)c1ccccc1NC(=O)c1ccco1	6	nt	4	34*
CCn1cc(C(=O)O)c(=O)c2cc(F)c(N3CCN(C(=S)NC(=O)c4ccc(Br)cc4)CC3)cc21	nt	nt	74*	nt
Cc1cccc(C)c1N1C(=O)CC(N(O)c2ccccc2)C1=O (stereo unspecified)	23	0	24	-13
CN(C)c1ccc(NC(=S)NC(=O)/C=C/c2ccc(Cl)cc2)cc1	-2	-8	87*	-13
CCCCN(C(=O)NC(=O)Nc1cccc(C)c1C)S(C)(=O)=O	90*	70	nt	-73
Cc1ccc(OCC(O)CNS(=O)(=O)c2ccccc2C(=O)N2CCCCC2)cc1 (stereo unspecified)	22	48	3	44*
Cc1csc(NC(=O)C2CCCN(S(=O)(=O)c3ccc(Br)s3)C2)n1 (stereo unspecified)	13	-2	3	5
CCOc1cccc(C(=O)Nc2ccc3oc(Cc4ccc(Cl)cc4)nc3c2)c1	23	-10	3	-6
O=C1CC(c2ccccc2)CC2=C1CN(C1CCCCC1)CN2 (stereo unspecified)	-6	-12	70*	2
CN(c1ccccc1)S(=O)(=O)c1ccc(NC(=S)NC(=O)C2CC2)cc1	nt	nt	-30	nt
c1ccc(-n2c(-c3ccncc3)nnc2N2CCOCC2)cc1	2	-30	60*	6
COc1ccc(C2(CNC(=O)c3cc([N+](=O)[O-])cc([N+](=O)[O-])c3)CCCC2)cc1OC	nt	nt	63*	nt
O=C(Cn1ncc2c1-c1ccccc1OC2)N1CCc2ccccc21	-10	-3	nt	13
O=C1C2CCCN2C(c2ccccc2)N1c1nccs1 (stereo unspecified)	-8	-14	85*	3
CCOc1cc(N2CCOCC2)c(OCC)cc1NC(=S)NCCCOC	nt	nt	4	nt
CCCCc1c(O)c2ccccc2[nH]c1=O	20	-33	-4	21
O=C(Nc1ccccc1C(=O)NCc1ccccc1)c1ccccc1	3	18	17	-16
Cc1ccc(/C=N/n2c(=O)c(C(C)(C)C)nn3cnnc23)cc1	nt	nt	80*	nt
COc1ccc(S(=O)(=O)NNC(=O)c2cc3cc4ccccc4nc3s2)cc1	6	-3	-2	-16
Cc1nc2scc(-c3ccccc3)c2c(=O)n1N	2	0	nt	-20
O=C(Oc1nsnc1N1CCOCC1)N1CCOCC1	14	-9	77*	-3
COc1cc(Cl)c(C)cc1NC(=O)CNC(=O)Cn1cnc2ccccc2c1=O	4	-2	nt	-28
CCOC(=O)c1ccc2c(c1)nc(SCc1cn3ccsc3n1)n2CC	8	-43	-3	16
SMILES	VCAM1 TNFa inh	HUVEC tox TNFa	E-sel TNF inh	cytoskel mod
N#Cc1nc(-c2ccco2)oc1N1CCOCC1	40*	-31	nt	19
COc1ccc(-c2nc(C#N)c(NCCCN(C)C)o2)cc1OC	97*	-34	17	35
COc1ccc(N=c2oc3ccc(OC)cc3cc2-c2nc3ccccc3[nH]2)cc1	50*	-1	-4	-12
FC(F)(F)c1cccc(-c2ccn3ncnc3n2)c1	nt	nt	-5	nt
COc1cccc(NC(=O)c2ccc(-n3cccn3)nc2)c1	-9	4	29	2
CC(=O)N1CCC2(CC1)C(C#N)=C(N)Oc1n[nH]c(C)c12	nt	nt	-8	nt
O=C(c1cccc(C(F)(F)F)c1)N1CCCC1	-18	-24	-22	8
CCC(C)(C)NC(=O)c1ccc(S(=O)(=O)N(C)c2ccccc2OC)cc1	-7	5	0	-7
CCN(c1ccccc1)S(=O)(=O)c1ccc(C(=O)NCC(c2cccs2)N(C)C)cc1 (stereo unspecified)	nt	nt	1	nt
COc1cc(CC(=O)Oc2ccc3c(c2)OCO3)cc(OC)c1OC	nt	nt	91*	nt
CC(C)C(=O)Nc1ccc(-c2nc3cccnc3o2)cc1	nt	nt	84*	nt
O=C(Cc1cccs1)NCc1ccncc1	-1	-2	64*	-12
O=C(NNC(=O)C1CCN(S(=O)(=O)c2ccc(Cl)cc2)CC1)c1ccccc1	nt	nt	-12	nt
O=C(Nc1ccc(F)cc1)N1CCOCC1	-3	-4	77*	36
NC(=O)CC(O)c1cccc(Cl)c1 (stereo unspecified)	nt	nt	-15	nt
COC(=O)c1c(NC(=O)c2ccc(S(=O)(=O)N3CCOCC3)cc2)sc2c1CCN(C)C2	54*	7	17	-20
